Data as given in the OligoGym collection.

target: DEF6; experiment: pooled miR-30 sensor sort-seq; sequence = guide strand; settings: shRNA
Also: reference of the scale not given here.

Sequence | sensor-assay potency score (higher = more potent)
AAGAGCTCCAGGAACTGCCAGA | -0.993
TTCTTCATCTCGCCGAGCTTTC | -1.29
TCAACTGCTTCAGCTTCTCTTC | -0.841
TCTTCCAGCAGTCTGGTCTGAG | -0.41
TTCATCTGGACATTCCAGTGTT | 0.421
TTGAAGAGGCACCAGAGGCGGA | -1.08
TTCAGCTGCATCAACTGCTTCA | 0.367
TTGTCCAGGATGTACTTGTTGA | -0.794

target: DEK; experiment: as above; settings: shRNA

Sequence | sensor-assay potency score (higher = more potent)
TTTCCTTTAACTCTTCATCTGT | 0.131
ATCATCTGAAGACTCTTCCTTG | -0.474
TTAATGAGGACACAGTGCCTGG | -0.975
TTTAACTCTTCATCTGTAGGGG | 0.332
TTCTTTATCTTCATCATCTGAA | 0.212
TAGATTTCTAAGTTCATCGGTT | 0.499
TTAACTCTTCATCTGTAGGGGG | 0.319
TTTTACTTTTAGAAGTAGCTTT | 0.164
TAGTTCACTATTTACACCTGAT | -0.118
TTTGGAACTGTTTTGATTCTTC | 0.827
TTATTGTTTCCTTTAACTCTTC | -0.171
TAACTCTTCATCTGTAGGGGGT | 0.328

target: DENND3; experiment: as above; settings: shRNA

Sequence | sensor-assay potency score (higher = more potent)
TTGGACTTAGAAGCATTCCATT | -1.49
TTGAACACGGTCACCTTGCCTT | -0.0431
TTATCAGAACTAAACCGTCGGC | -0.359
TTCCACACCAGCACCATGCCGT | -0.0924
TAGATGACGGAGTCTTCCGAGC | -1.16
TTGTAGAAATCTTTGAATGTTT | -1.03
TAGAGCAGCACGTCCACCGCTT | 0.371
TTGATGATGTAGATGACGGAGT | -0.511
TAAATGATTCTTTACATCCCTG | -0.0961
TATCAGAACTAAACCGTCGGCT | 0.0696
TATTTATCAGAACTAAACCGTC | -0.811
TTATCGTCCGTGGACTTGGAGT | -1.3

target: DEXI; experiment: as above; settings: shRNA

Sequence | sensor-assay potency score (higher = more potent)
TAGAGGGCAGCAGCGGCGGCGG | -1.83
TAAACATCCATCGCAGCTGCAA | -0.291
TCAAACAGGAACCTCTCTGTTG | -0.754
TAGTACAGGATCAGCACATTGA | -0.394
TACAGGATCAGCACATTGACGA | 0.243
TAACGTGGCACTCACCAGCATG | -1.35
TTAAGTAGGCACAACACTCATA | -0.271
TAACCTGAAATGAAGGAGCGAG | -0.355
